Test results: PubChem BioAssay (NCI)
The panel holds about 83,000 compounds, 20% with a hit somewhere; the sample as a whole holds those more often.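 Method: cells in 96-well plates; compound added at one concentration; 48 h incubation; percent growth measured; values under 10 scored active.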 Calls of active or inactive are those of the source.

Key:
Test in all cases: NCI-60 one-dose screen, 48 h (100 = growth as untreated, 0 = no growth, -100 = all killed)
Conditions in all cases: 10 µM
SK-MEL-2 melanoma = tested on: SK-MEL-2 melanoma
EKVX NSCLC = tested on: EKVX NSCLC
SN12C renal = tested on: SN12C renal
UO-31 renal = tested on: UO-31 renal
TK-10 renal = tested on: TK-10 renal
ACHN renal = tested on: ACHN renal
CAKI-1 renal = tested on: CAKI-1 renal
A498 renal = tested on: A498 renal
CCRF-CEM leukemia = tested on: CCRF-CEM leukemia
MOLT-4 leukemia = tested on: MOLT-4 leukemia

Measured: growth

O=C(CSc1nnc(-c2c[nH]c3ccccc23)n1-c1ccccc1)c1ccc(Cl)cc1
inactive: SK-MEL-2 melanoma 33.7% | EKVX NSCLC 25.6% | SN12C renal 64.6% | UO-31 renal 54.8% | TK-10 renal 84% | ACHN renal 57.5% | CAKI-1 renal 64.5% | A498 renal 57.3% | CCRF-CEM leukemia 92.7% | MOLT-4 leukemia 104%

C#CCNC(=O)CCC(=O)OC[C@]12CC[C@@H](C(=C)C)[C@@H]1C1CC[C@@H]3[C@@]4(C)CCCNC(C)(C)[C@@H]4CC[C@@]3(C)[C@]1(C)CC2 (stereo not given in full)
active: SK-MEL-2 melanoma -66.1% | EKVX NSCLC 2.91% | CCRF-CEM leukemia -13.2% | MOLT-4 leukemia -3.06%
inactive: SN12C renal 19.2% | UO-31 renal 33.5% | TK-10 renal 11.6% | ACHN renal 26.6% | CAKI-1 renal 17.3% | A498 renal 68.5%

COc1cc(/C=C/C(=O)c2ccc(NC(=O)CN3C(=O)NC(C)(c4ccccc4)C3=O)cc2)cc(OC)c1OC (stereo not given)
active: CCRF-CEM leukemia 7.14% | MOLT-4 leukemia 1.84%
inactive: SK-MEL-2 melanoma 86% | EKVX NSCLC 73.2% | SN12C renal 10.7% | UO-31 renal 73.9% | TK-10 renal 98.6% | ACHN renal 56% | CAKI-1 renal 75.3% | A498 renal 132%

CN(C)c1ccc(/C=C/c2nc3ccccc3c(=O)n2CC(=O)Nc2ccccc2)cc1
inactive: SK-MEL-2 melanoma 71.4% | EKVX NSCLC 63.6% | SN12C renal 39% | UO-31 renal 54.3% | TK-10 renal 95% | ACHN renal 18.8% | CAKI-1 renal 24.4% | A498 renal 70.5% | CCRF-CEM leukemia 90% | MOLT-4 leukemia 79.5%

CCN1CCN(Cc2ccc(NC(=O)c3cccc(-n4cc(-c5ccc(NC(C)=O)nc5)nn4)c3)cc2C(F)(F)F)CC1
inactive: SK-MEL-2 melanoma 106% | EKVX NSCLC 105% | SN12C renal 95.9% | UO-31 renal 107% | TK-10 renal 149% | ACHN renal 109% | CAKI-1 renal 88.9% | A498 renal 213% | CCRF-CEM leukemia 39.2% | MOLT-4 leukemia 80.3%

Cc1cc(C)cc(Oc2cccc(-c3c(C)nnn3C3CCN(CCN(C)C)CC3)n2)c1
inactive: SK-MEL-2 melanoma 38.7% | EKVX NSCLC 39.7% | SN12C renal 41.4% | UO-31 renal 15.8% | TK-10 renal 21.1% | ACHN renal 26.2% | A498 renal 56.4% | CCRF-CEM leukemia 16.7% | MOLT-4 leukemia 30.8%
active: CAKI-1 renal 7.83%

O=C(Nc1ccc(F)c(Cl)c1)c1cc(-c2ccc(F)cc2F)ccc1O
inactive: TK-10 renal 19.1%
active: SK-MEL-2 melanoma -69.2% | EKVX NSCLC -5.82% | SN12C renal -17.3% | UO-31 renal -5.93% | ACHN renal -13.4% | CAKI-1 renal -18.2% | A498 renal -21% | CCRF-CEM leukemia 0.694% | MOLT-4 leukemia -21.1%

COc1ccccc1C(=O)NNC(=O)CSc1nc2c(c(=O)[nH]1)CCCC2
inactive: SK-MEL-2 melanoma 112% | EKVX NSCLC 91.5% | SN12C renal 102% | UO-31 renal 61.9% | TK-10 renal 132% | ACHN renal 98.8% | CAKI-1 renal 84.5% | A498 renal 153% | CCRF-CEM leukemia 96.8% | MOLT-4 leukemia 105%

O=C1Nc2ccc(F)cc2/C1=C/c1cccc(OCc2ccccn2)c1
inactive: SK-MEL-2 melanoma 46.6% | EKVX NSCLC 28.3% | UO-31 renal 34% | TK-10 renal 80.9% | ACHN renal 37.9% | CAKI-1 renal 17.2% | A498 renal 87.3% | MOLT-4 leukemia 12.1%
active: SN12C renal 9.51% | CCRF-CEM leukemia 3.93%

CN1CCN(Cc2ccc(C(=O)Nc3cccc(Nc4ccc5cc(O)ccc5n4)c3)cc2C(F)(F)F)CC1
inactive: TK-10 renal 24% | A498 renal 148%
active: SK-MEL-2 melanoma -95% | EKVX NSCLC -40.7% | SN12C renal -64% | UO-31 renal -36.8% | ACHN renal -56.8% | CAKI-1 renal -28% | CCRF-CEM leukemia -37.1% | MOLT-4 leukemia -41.1%

C=CCn1c(SCC(=O)Nc2ccc(C(=O)/C=C/c3ccccc3)cc2)nnc1-c1c[nH]c2ccccc12
inactive: SK-MEL-2 melanoma 58.3% | EKVX NSCLC 40.9% | SN12C renal 68.3% | UO-31 renal 31.2% | TK-10 renal 89.2% | ACHN renal 52.2% | CAKI-1 renal 57.3% | A498 renal 109% | CCRF-CEM leukemia 55.4% | MOLT-4 leukemia 33.2%

O=C(NCCCCCCCCCC[P+](c1ccccc1)(c1ccccc1)c1ccccc1)c1ccc(-n2nc(-c3ccccc3O)nc2-c2ccccc2O)cc1
active: SK-MEL-2 melanoma -79.6% | EKVX NSCLC -90% | SN12C renal -76.4% | UO-31 renal -84.3% | TK-10 renal -91.1% | ACHN renal -98.6% | CAKI-1 renal -68.5% | A498 renal -75.1% | CCRF-CEM leukemia 4.27% | MOLT-4 leukemia -10.4%

CC(=O)NS(=O)(=O)c1ccc(NC(=O)CSC2=NC(c3ccccc3)C(C(C)=O)=C(C)N2)cc1 (stereo not given)
inactive: SK-MEL-2 melanoma 115% | EKVX NSCLC 104% | SN12C renal 111% | UO-31 renal 91.5% | TK-10 renal 116% | ACHN renal 111% | CAKI-1 renal 99.4% | A498 renal 133% | CCRF-CEM leukemia 95.4% | MOLT-4 leukemia 109%

O=C(c1ccc(Cl)cc1)C1[C@H](c2ccccc2Br)[C@@H](c2ccccc2)NC12C(=O)Nc1ccccc12 (stereo not given in full)
active: SK-MEL-2 melanoma 2.05% | SN12C renal -54.2% | CCRF-CEM leukemia 7.61% | MOLT-4 leukemia 2.61%
inactive: EKVX NSCLC 14% | UO-31 renal 13.1% | TK-10 renal 55.7% | ACHN renal 11.1% | CAKI-1 renal 14.8% | A498 renal 55.5%
